In ChEMBL document CHEMBL4513141, “CO-ADD screening of NIH (USA) - Clinical Collection” (2021) one finds Inhibition data, which are given here for 25 compounds.

Potency and affinity values are given separately.

Assay [1] has as its system Klebsiella pneumoniae. As to conditions: Concentration 20 uM; ASSAY_TEST Inhibition of Bacterial Growth; detection method Absorption (OD600); MEDIA CAMHB; plate type 384well; NBS; CORNING #3640; time 18 hr.
The subject of assay [2] is Candida albicans. Conditions: 20 µM.
Assay [3] relates to Cryptococcus neoformans. Conditions: Concentration 20 uM; ASSAY_TEST Inhibition of Fungal Growth; detection method Resazurin; Absorption (OD600-OD570); plate type 384well; NBS; CORNING #3640.

As usually defined, the Inhibition is the change of the read-out against control, counted positive when it falls. With `CCCOc1ccc(C(=O)OCCN(CC)CC)cc1N.Cl` [PROPARACAINE HYDROCHLORIDE], the Inhibition in assay [1] came to 1.6%; in assay [2], 0.55%; in assay [3] it was 2.64%.
The matching figures for `CC(=O)[C@H]1CC[C@H]2[C@@H]3C[C@H](C)C4=CC(=O)CC[C@]4(C)[C@H]3[C@@H](O)C[C@]12C` [MEDRYSONE]: 12.23%, 1.89% and -4.18%.
For the compound `CCOC(=O)[C@@H](CCc1ccccc1)N[C@@H](C)C(=O)N1CCC[C@H]1C(=O)O.O=C(O)/C=C\C(=O)O`, the Inhibition was 10.36% in assay [1], 0.69% in assay [2] and -1.23% in assay [3].
As for `Cc1ccc(-c2cc(C(F)(F)F)nn2-c2ccc(S(N)(=O)=O)cc2)cc1` [CELECOXIB], the Inhibition in assay [1] is 10.55%; in assay [2] it was 2.46%; in assay [3], 0.77%.
Take `Sc1ncnc2nc[nH]c12` [MERCAPTOPURINE ANHYDROUS]: the Inhibition is 7.84% in assay [1], 11.2% in assay [2] and -0.87% in assay [3].
Regarding `CN1CCN(c2nc3cc(C(F)(F)F)ccc3n3cccc23)CC1.O=C(O)/C=C\C(=O)O.O=C(O)/C=C\C(=O)O`, the figures for the Inhibition in assay [1], in assay [2] and in assay [3] were 7.65%, 3.61% and 2.72%, respectively.
The matching figures for `Nc1nc2c(ncn2COC(CO)CO)c(=O)[nH]1` [GANCICLOVIR]: 11.05%, 0% and -0.42%.
The matching figures for `CN1CCN(CCCN2c3ccccc3Sc3ccc(Cl)cc32)CC1.O=C(O)/C=C\C(=O)O.O=C(O)/C=C\C(=O)O` [PROCHLORPERAZINE MALEATE]: 14.2%, 3.08% and -1.92%.
The matching figures for `Cc1cccc(Nc2ccccc2C(=O)O)c1C` [MEFENAMIC ACID]: 12.13%, 7.85% and 2.83%.
`CC(C)(S)C(N)C(=O)O` (stereo not drawn) [DL-PENICILLAMINE]: the Inhibition in assay [1] is 8.23%; in assay [2], 3.66%; in assay [3] it was -9.16%.
The corresponding values for `CCN(CC)CC1CCCCN1CC(=O)N1c2ccccc2C(=O)Nc2cccnc21` (configuration not stated) [OTENZEPAD] are 12.92%, 3.03% and 3.45%.
The corresponding values for `COc1ccccc1OCCNCC(O)COc1cccc2[nH]c3ccccc3c12` (configuration not stated) [CARVEDILOL] are 14.17%, 1.69% and 1.85%.
The matching figures for `O=C(O)c1cc(-c2ccc(F)cc2F)ccc1O` [DIFLUNISAL]: 3.43%, 13.4% and -3.56%.
In the case of `OCCN(CCO)c1nc(N2CCCCC2)c2nc(N(CCO)CCO)nc(N3CCCCC3)c2n1` [DIPYRIDAMOLE], the Inhibition in assay [1] is 2.81%; in assay [2], 2.59%; in assay [3], 5.59%.
The matching figures for `NC(=O)c1cnccn1` [PYRAZINAMIDE]: 10.9%, 1.92% and -9.58%.
With `C[C@@H]1O[C@@H](OC[C@H]2O[C@@H](Oc3c(-c4ccc(O)c(O)c4)oc4cc(O)cc(O)c4c3=O)[C@H](O)[C@@H](O)[C@@H]2O)[C@H](O)[C@H](O)[C@H]1O` [RUTIN], the results for the Inhibition in assay [1], in assay [2] and in assay [3] were 10.13%, 3.37% and -5.7%, respectively.
The matching figures for `CCOC(=O)[C@H](CCc1ccccc1)N[C@@H](C)C(=O)N1[C@H](C(=O)O)C[C@@H]2CCC[C@@H]21`: 20.74%, 1.9% and -1.7%.
The matching figures for `COc1ccc(Cl)cc1C(=O)NCCc1ccc(S(=O)(=O)NC(=O)NC2CCCCC2)cc1` [GLYBURIDE]: 8.21%, -0.39% and 1.86%.
The matching figures for `Cl.NC1CCN(c2cccc(Cl)n2)CC1`: 7.75%, 2.49% and 0.18%.
As for `CC(O)CO.N[C@@H](C(=O)N[C@@H]1C(=O)N2C(C(=O)O)=C(CSc3c[nH]nn3)CS[C@H]12)c1ccc(O)cc1`, the Inhibition in assay [1] is 6.28%; in assay [2], 12.3%; in assay [3], -40.25%.
The corresponding values for `C[C@]12C=CC(=O)C=C1CC[C@@H]1[C@@H]2[C@@H](O)C[C@@]2(C)[C@H]1CC[C@]2(O)C(=O)COC(=O)CCC(=O)[O-].[Na+]` [PREDNISOLONE SODIUM SUCCINATE] are 6.54%, -0.07% and 1.35%.
The corresponding values for `COc1ccc(-c2cc(=O)c3c(OC)c(OC)c(OC)c(OC)c3o2)cc1OC` [NOBILETIN] are 4.76%, 7.12% and -2.3%.
Regarding `CCCN(CCC)S(=O)(=O)c1ccc(C(=O)O)cc1` [PROBENECID], the Inhibition in assay [1] is 16.52%; in assay [3], -7.72%.
On to `Nc1ccc(O)c(C(=O)O)c1` [MESALAMINE], for which the Inhibition in assay [2] was 1.32%; in assay [3], 3.98%.
The matching figures for `O=C([O-])Cc1ccccc1Nc1c(Cl)cccc1Cl.[Na+]` [DICLOFENAC SODIUM]: 5.99% and 1.05%.
